# Laboratory results taken from PubChem BioAssay.
# A number with no mark means an inactive call. Active and inactive are the calls of the source. Cut-off read from the data, not from the text of the source: active = inhibition above about 36%; inactive = the rest.
# Tested on: transactivating tegument protein VP16 (Human herpesvirus 1)
# Assay: VP16 transactivation reporter inhibitors, counter-screen for SRC2 inhibitor project, cell-based, luminescence, single concentration (AID 652007)
# Details: cell-based VP16 transactivation luciferase reporter, at 8.9 µM, active compounds read high
row,Compound,inhibition
1,Cc1ccc(Cl)cc1N1CCN(C(=O)CCS(=O)(=O)c2ccc3c(c2)NC(=O)CO3)CC1,13.9%
2,CSc1nnc(NC(=O)c2nc(S(=O)(=O)Cc3cccc(C)c3)ncc2Cl)s1,41.9% (active)
3,Nn1cnnc1SCC(=O)N1CCc2ccccc2C1,3.54%
4,Cc1c(NC(=O)COC(=O)C23CC4CC(CC(O)(C4)C2)C3)c(=O)n(-c2ccccc2)n1C,2.86%
5,O=C(CCl)N1c2ccccc2CCc2ccccc21,29.1%
6,Cc1ccc(S(=O)(=O)Nc2ccccc2C(=O)N2CCCC2)cc1,-24.9%
7,COc1ccccc1N1CCN(C(CNC(=O)c2ccco2)c2cccnc2)CC1 (centres undefined),-7.16%
8,CC(=O)NN1C(=O)/C(=C\c2ccc(Br)o2)SC1=S,14.8%
9,COC(=O)Cc1ccc(NC(=O)c2ccccc2Cl)cc1,-35.8%
10,O=C(NCc1ccco1)/C(=C/c1cccc([N+](=O)[O-])c1)NC(=O)c1ccco1,-6.26%
11,Cc1cc2nc(Sc3c([N+](=O)[O-])nc(C)n3Cc3ccccc3)[nH]c2cc1C,5.05%
12,CC(C)c1cc(CNC(=O)c2ccc(OC3CCN(Cc4ccccn4)CC3)cc2)on1,-9.72%
13,Cc1ccc(C(=O)O/N=C(\N)c2ccccn2)cc1C,-29.9%
14,O=C(CCc1nnc(-c2ccc(-c3ccccc3)cc2)o1)NCCc1ccccn1,14.7%
15,Cc1ccc(S(=O)(=O)N2CCN(C(=O)c3cc4c(C)nn(-c5ccccc5C)c4s3)CC2)cc1,4.9%
16,COCCNC(=O)CN(C(=O)c1ccc(N2CCCC2)nc1)c1ccc(F)c(Cl)c1,-5.77%
17,O=C(O)Cc1nn(Cc2ccc(Cl)cc2)c(=O)c2ccccc12,-13.4%
18,CC(=O)NCCOc1nc(N2CCCCC2)nc(N2CCCCC2)n1,0.94%
19,N#Cc1c(NC(=O)CSc2ncn[nH]2)sc2c1CCCC2,84% (active)
20,CC(C)(C)NS(=O)(=O)c1ccc(Oc2ncc(C(F)(F)F)cc2Cl)cc1,-20%

row,Compound,inhibition
1,CCC(=O)Nc1ccc2c(c1)C(=O)N(C)[C@@H]1CC[C@@H](CC(=O)NCc3ccc(OC)cc3)O[C@H]1CO2,-18.1%
2,CC(=O)c1cccc(NC(=O)c2ccccc2N(C)S(=O)(=O)c2ccc(C)cc2)c1,-5.87%
3,Cc1cccc(N(Cc2ccccc2)C(=O)CCl)c1,15%
4,Cc1c([N+](=O)[O-])cnc(Sc2ccccc2)c1[N+](=O)[O-],3.41%
5,Cc1cc(Nc2ccccc2)n(C(=O)c2ccc(N)cc2)n1,-71.3%
6,COc1cccc(CNC(=O)C2CCN(S(=O)(=O)c3ccc(F)cc3)CC2)c1,16.3%
7,Cc1ccc([C@@H]2C[C@H]3[C@@H](CN2S(=O)(=O)c2ccc(C)cc2)C(=O)C[C@@H](c2ccccc2F)N3S(=O)(=O)c2ccc(C)cc2)cc1,-8.37%
8,O=C(O)COc1ccc(-c2nccc(-c3ccccn3)n2)cc1,20.4%
9,C[C@@H]1CNCCN1c1ccc(N2CCN(Cc3ccccc3)[C@@H](C)C2)c(C#N)c1,15.5%
10,Cc1ccc2c(c1)N(C(C)C(=O)NCc1ccc3c(c1)OCO3)C(=O)CO2 (centres undefined),-10.5%
11,CCOc1ccc(NC(=O)c2ccccn2)cc1,-15.2%
12,Nn1c(SCC(=O)Nc2cccc3ccccc23)nnc1-c1cc(-c2ccc(Cl)cc2)n[nH]1,51% (active)
13,CCC/C(C#Cc1ccsc1)=C1/c2ccccc2C(=O)N1c1ccccc1,-8.53%
14,Cc1nc(SCCC(=O)O)c2cc(-c3ccccc3)sc2n1,48.6% (active)
15,CCC(C)c1ccc(C(C)NC(=S)NC2CCCCC2)cc1 (centres undefined),-0.76%
16,Cc1nc2cc(-c3ccc(Cl)cc3)nn2c(C)c1CCC(=O)NC(C)c1ccc2c(c1)OCCO2 (centres undefined),-10.9%
17,CC(C)[C@H](NC(=O)[C@@H]1Cc2ccccc2CN1)C(=O)Nc1ccc2c(c1)OCCO2,-21%
18,COc1ccc(C#Cc2ccc3c(c2)[C@H]2[C@H](CCN2S(=O)(=O)c2ccccc2F)[C@H](CO)N3C)cc1,-5.48%
19,Nc1nc(-c2ccccc2)c(N=Nc2cccnc2)s1,5.71%
